Screening data as filed in PubChem BioAssay.
Chronic BCR inh: chronic active BCR signaling inhibition; ABC-DLBCL IkBa-CBG/CBR reporter, luminescence ratio, 4 h; AID 493014; 340,000 compounds, 0.05% hits; Potency, µM (titrated, usually from 46.1 µM), inactives show at the highest dose activity change, negative = inhibition, hits mostly inhibitors; active means well fitted inhibition curve with a large enough effect in the signal ratio, with a control signal flat, not every such curve was filed as active; inconclusive means small, poorly fitted or top-dose-only effect, or effect the other way, or a change in a side signal; the % refers to the signal ratio;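 further: potency means the concentration at half of the fitted maximal effect; plate controls were basal doxycycline-induced cells for no effect and cells given 10 µM MG132 for full effect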
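Compounds up to 46 uM were incubated four hours with TMD8 cells whose green CBG68 luciferase is fused to IkappaBalpha; red CBR luminescence normalised the signal, and concentration-effect curves were fitted to fusion, red and ratio data.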
DRD3 agonist: agonists of human D3 dopamine receptor; 410,000 compounds, 0.58% hits; max activation, %; AID 652048; D3R DiscoveRx beta-arrestin cells, luminescence, 90 min; in the data active means max activation above about 30%; further: 0% is about no effect
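Agonist mode: compounds and dopamine controls were applied to plated cells for 90 min at 37 degrees C after an overnight attachment at 1500 cells/well. Luminescent read-out followed 30 - 60 minutes at room temperature with DiscoveRx detection reagent.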
D1 agonist: agonists of human D1 dopamine receptor | activation, % at 2 µM | HEK293 T-REx D1 cells, calcium flux, agonist mode | P21728 | 360,000 compounds, 1% hits | AID 504660; in the data active means activation above about 30%; further: 0% is about no effect
Target sequence (P21728 whole entry, looked up): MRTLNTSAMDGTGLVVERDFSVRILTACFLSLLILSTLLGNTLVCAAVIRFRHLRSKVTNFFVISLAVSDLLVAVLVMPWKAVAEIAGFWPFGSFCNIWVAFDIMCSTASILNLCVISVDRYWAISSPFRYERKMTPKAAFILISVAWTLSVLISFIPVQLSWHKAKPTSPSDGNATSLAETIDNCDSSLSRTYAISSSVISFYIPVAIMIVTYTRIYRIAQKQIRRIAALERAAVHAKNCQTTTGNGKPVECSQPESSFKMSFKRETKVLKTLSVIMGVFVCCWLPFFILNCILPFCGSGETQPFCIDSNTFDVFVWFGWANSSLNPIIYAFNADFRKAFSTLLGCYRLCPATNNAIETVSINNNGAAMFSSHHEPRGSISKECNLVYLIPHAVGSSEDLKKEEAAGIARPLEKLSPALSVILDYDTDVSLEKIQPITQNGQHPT
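Agonism was scored from calcium flux recorded over 180 s (1 read/s) after pintool compound addition, following a 10-cycle baseline. Cells were inducible force-coupled HEK293 TREx D1, plated overnight at 30 C and loaded with no-wash calcium dye.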
D1 antag: human D1 dopamine receptor antagonism | AID 504652 | activity change, negative = inhibition, % at 10 µM | HEK293 TREx D1 cells, calcium flux, dopamine EC80; stronger effect = lower value | 360,000 compounds, 3.2% hits | P21728; in the data active means activity change below about -30%; further: on the % scale 0 is the no-effect control and ±100 the full control effect
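After overnight tetracycline induction at 30 C, force-coupled D1 HEK293 cells took up a no-wash calcium dye at room temperature. Compounds were added and monitored 180 s, and the response to EC80 dopamine was then recorded.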
D1 PAM: potentiators of human D1 dopamine receptor; 360,000 compounds, 0.036% hits; potentiation, % at 10 µM; HEK293 TREx D1 cells, calcium flux, dopamine EC20 potentiation; P21728; in the data active means potentiation above about 30%; further: 0% is about no effect
D3 antag: D3 dopamine receptor (human) antagonism | AID 652054 | 360,000 compounds, 2.5% hits | D3R cells, DiscoveRx beta-arrestin luminescence, antagonist mode; stronger effect = lower value | P35462 | max response, negative = inhibition, %; in the data active means max response below about -50%; inconclusive means no clear call, values can overlap the other calls; further: on the % scale 0 is the no-effect control and ±100 the full control effect
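Cells plated overnight at 1500 cells/well, then exposed to library compounds with dopamine controls for 90 minutes at 37 degrees C. DiscoveRx reagent added for 30–60 minutes at room temperature; luminescence read, quantitative HTS format.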
Active calls of the source: *; u = inconclusive; x = no result shown; ! = not confirmed by another sample; [ ] = remark or other dose. Compounds with a hit are over-represented: about 6% of the library has one in this group of screens.

SMILES	Chronic BCR inh	DRD3 agonist	D1 agonist	D1 antag	D1 PAM	D3 antag
Clc1cccc(-c2ccc(/C=N/n3cnnc3)o2)c1Cl	0%	-1	1	-61*	-5	39
COCCNc1c([N+](=O)[O-])c(=O)n(-c2ccccc2)c2ccccc12	-1%	1	2	-4	0	9
CNCCC(Oc1ccccc1OC)c1ccccc1 (centres undefined)	x	-16	x	x	x	8
COc1cc(/C=N/NC(=O)c2cc(-c3cccc(OC(C)C)c3)nc3ccccc23)ccc1O	x	73*	x	x	x	62
COc1ccc2[nH]c3c(c2c1)CCN1C(=O)N([C@@H](C)C(=O)NCCc2ccc(F)cc2)C(=O)[C@]31C	u	-23	1	-85*	-6	-2
Cc1oc2c(cc(NS(=O)(=O)c3ccc(Cl)cc3)c3ccccc32)c1C(=O)OCc1ccccc1	x	5	2	2	-1	x
NC(=O)C1CCN(Cc2nc(-c3ccccc3)no2)CC1	-1%	34*	2	1	-2	29
O=C(CO/N=C/c1ccc(OC(F)F)cc1)NCc1cccs1	-10%	-8	5	-1	-7	-4
O=C(O)c1ccnc2c(O)cccc12	-13%	x	3	20	2	x
COc1ccccc1OCC1CNC(=O)O1 (centres undefined)	x	0	x	x	x	x
COc1ccc(Nc2ncnc3c2cnn3-c2cc(Cl)ccc2C)cc1OC	-9%	-7	-4	-6	-3	x
Cc1ccc(C)c(S(=O)(=O)Nc2ccc(C(=O)NCC(c3ccco3)N3CCCCC3)cc2)c1 (centres undefined)	0%	-28	4	-13	-5	-19
CCc1ccc(C=C2SC(=S)N(CCCC(=O)Nc3ccc(C(=O)O)cc3)C2=O)cc1	x	5	x	x	x	-19
Cc1ccccc1N/C(=N/S(=O)(=O)c1cc(F)ccc1F)c1ccccc1	u	4	3	-31*	-11	-5
CC(=O)Nc1ccc(/C=N/N2C(=O)NC(C)(c3ccc(OC(F)F)cc3)C2=O)cc1 (centres undefined)	u	4	96*	-50*	-12	0
COc1ccccc1N1CCN(C2CCN(C(=O)c3cccs3)CC2)CC1	-3%	-17	-2	6	4	-63*
O=C(O)c1cccc(Nc2c([N+](=O)[O-])c(=O)oc3ccccc23)c1	u	-8	-1	26	-3	-7
c1ccc(N2CCN(Cc3cn4cccnc4n3)CC2)cc1	0%	6	0	10	-6	-59*
O=C(NCc1ccccc1)c1nc(-c2ccc(Cl)cc2)n2c1CCCCC2	x	-15	4	-1	5	x
Cc1ccc(NC(=O)Nc2ccc(F)c(Cl)c2)cc1	u	5	4	x	-8	-19
O=C(NCC1CCCO1)c1c(O)c2cccc3c2n(c1=O)CCC3 (centres undefined)	1%	-2	0	-53*	0	0
COc1ccc(C(CNC(=O)CSc2ccc(Br)cc2)N2CCOCC2)cc1 (centres undefined)	u	-17	2	-6	3	-15
COc1cc(C2C(c3ccccc3)C(c3cc(OC)cc(=O)o3)C2c2ccccc2)oc(=O)c1 (centres undefined)	x	-11	x	x	x	5
Cc1ccsc1-c1cc2nc(NCCCN(C)C)n(C)c(=O)c2s1	x	-15	x	x	x	u
CC1CCCCC1NC(=O)C1CCC(CNS(=O)(=O)c2cccc3cccnc23)CC1 (centres undefined)	-2%	7	1	-37*	17	1
SMILES	Chronic BCR inh	DRD3 agonist	D1 agonist	D1 antag	D1 PAM	D3 antag
O=C(c1[nH]c(C(F)(F)F)nc1-c1ccccc1)N1CCN(c2ccc(C(F)(F)F)cn2)CC1	x	0	x	x	x	13
O=C(c1cc(S(=O)(=O)N2CCOCC2)ccc1F)N(CCc1ccccc1)Cc1ccccc1	-4%	96*	3	17	5	-92*
COc1ccc(-c2noc(CSc3nc4ccccc4[nH]3)n2)cc1OC	x	1	3	-4	-5	x
COc1ccc(NC(=O)NCCN2CCN(c3cccc(Cl)c3)CC2)cc1	1%	-10	22	-61*	-8	-58*
CCc1noc(C)c1C(=O)N1CCN(c2cccc(Cl)c2)CC1	x	5	x	x	x	8
N#C[C@@H]1N(Cc2ccccc2)C(=O)[C@H]2CC3C=CC21O3 (some centres undefined)	-6%	13	2	-32*	-8	0
CCC1CN(C(=O)Nc2cc(C)cc(C)c2)c2ccccc2O1 (centres undefined)	x	12	12	-16	-2	x
O=C(CCN1CCc2ccccc2C1)Nc1cccc(F)c1	-4%	-10	9	0	-8	-66*
Cc1cc(C)n2nc(-c3ccsc3-n3c(C)ccc3C)cc2n1	u	-1	2	-55*	-2	u
COc1ccccc1N1C(=O)c2cccc3c(N(C)CCO)ccc(c23)C1=O	4%	4	56*	5	1	6
C#CCOCCOCCOCCNc1nc(N2CCN(C(=O)CCCCCCCCCCNC(=O)[C@H]([C@@H](C)CC)n3cc(CCCCCN)nn3)CC2)nc(N2CCN(C(=O)CCCCCCCCCCNC(=O)[C@@H]([C@H](C)CC)n3cc(CCCCCN)nn3)CC2)n1	u	x	8	28	22	x
O=C(Nc1ccc(OCc2ccccc2)cc1)c1cccnc1	u	6	61*	4	2	6
O=[N+]([O-])c1ccc(Nc2ccc3ccccc3c2)nc1	u	-16	3	-34*	-10	-107*
CC1CN(S(=O)(=O)Cc2ccccc2)CC(C)O1 (centres undefined)	1%	-8	1	-9	0	-13
Clc1ccccc1OCCCn1ccnc1	-4%	-7	4	-2	-2	-1
CC1CCN(CCc2nc3cc(NS(=O)(=O)c4ccccc4)ccc3n2C)CC1	u	-4	4	-13	0	-75*
O=C(O)C1C2CCC(O2)C1C(=O)NCc1ccc(Cl)cc1 (centres undefined)	-3%	2	1	-37*	-10	-16
COc1ccc(NC(=O)Cn2c(=O)n(Cc3ccccc3)c(=O)c3sc4ccccc4c32)cc1	x	0	3	-30*	2	x
